This is a sample that favours compounds with a hit; in the whole collection about 21% have one here.
Cycloheximide cs – counter-screen hit for Shiga toxin inhibitors, cycloheximide; cell reporter, cycloheximide protein synthesis inhibition counterscreen; max response, %; 300,000 compounds, 12% hits; AID 2314; in the data active means max response mostly above about 13%, no sharp cut-off; inactive means mostly below about 14%; further: read at 38.3 µM for the half of the compounds with a filed dose; 0% is about no effect
Pf growth 48h – inhibits P. falciparum growth in the first generation, 48 h; P. falciparum luciferase growth in erythrocytes, 48 h; Potency, µM (top dose mostly 28.7 µM), inactives show top-dose activity change, negative = inhibition, actives largely listed as inhibitors; 310,000 compounds, 5.9% hits; further: potency means the concentration at half of the fitted maximal effect; on the % scale 0 is the no-effect control and ±100 the full control effect
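Luciferase-expressing P. falciparum in infected erythrocytes (2% hematocrit, 0.1% parasitemia final) in RPMI 1640/0.5% Albumax were exposed to compound for 48 hours at 37 C, 5% CO2; growth read as luminescence.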
Shiga toxin inh – Shiga toxin inhibition. inhibition, % at 38.7 µM. Vero cells, Shiga toxin protein synthesis inhibition reporter. 290,000 compounds, 9.2% hits; in the data active means inhibition mostly above about 28%, no sharp cut-off; inactive means mostly below about 43%; further: 0% is about no effect
Pf growth 96h – inhibits malaria parasite growth, 96 h; Potency, µM (doses to about 28.7 µM), for the others: top-dose activity change, negative = inhibition, actives largely listed as inhibitors; AID 504834; P. falciparum luciferase reporter growth, 96 h; 320,000 compounds, 6.9% hits; further: potency means the concentration at half of the fitted maximal effect; on the % scale 0 is the no-effect control and ±100 the full control effect
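Readout is luminescence from an integrated firefly luciferase in P. falciparum. Red cells, 2% hematocrit and 0.05% parasitemia final, were cultured with compound through two parasite generations (96 hours) at 37 C, 5% CO2.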
NS1 function inh – blocks influenza NS1 protein function; Potency, µM (highest dose often 46.1 µM), for the others: at the highest dose activity, positive = more growth; 270,000 compounds, 0.4% hits; AID 2326; calls by dose curve; further: potency means the concentration at half of the fitted maximal effect; actives are rising curves; nearly all actives have a fitted effect of over 50% in size
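S. cerevisiae expressing influenza A NS1, grown in glucose, washed, then diluted 1:100 into pH 6.0 -URA galactose medium with 23 nl compound. Growth recovery read as OD600; NS1-free strain serves as control.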
Numbers without * were called inactive; i = inactive; ? = inconclusive; . = not tested or not shown; ! = a repeat was not active; [ ] = dose if it differs, or a comment. Unless noted, the call rests on the fitted dose curve; in most records, active means well fitted inhibition curve with a large enough effect; inconclusive means small, poorly fitted or top-dose-only effect, or another doubt; inactive means no such curve, though single readings can be large or run the other way.

SMILES	Cycloheximide cs	Pf growth 48h	Shiga toxin inh	Pf growth 96h	NS1 function inh
CCCn1c(=O)c(C(=O)NCc2ccccc2)c(O)c2ccccc21	1.6	21.9%	0.9	-22.8%	-1.7%
COc1ccc(NC(=O)CSc2c(C)nn(-c3nnc(C)c(=O)[nH]3)c2C)cc1	-1.6	-12.7%	-9.5	11.7µM*	1.3%
Cc1[nH]c2ccccc2c1C(=O)COc1ccccc1F	24.8*	-6.9%	74.1	25.3%	-4.8%
CCCS(=O)(=O)c1c(S(=O)(=O)CCC)c2c(C)cccn2c1C(=O)OC	-3.4	-2.2%	-8.7	6.4%	-1.8%
CCC1CCCCN1CC(=O)c1c(C)[nH]c2ccccc12 (centres undefined)	12.9	3.6%	22.3	-27.3%	-2.1%
Cc1ccc(S(=O)(=O)NNc2nc3ccccc3nc2C(F)(F)F)cc1	-2.2	.	-7.0	2.9%	9.5%
COCCn1c(SCC(=O)NC2CCCCC2C)nc2ccccc2c1=O (centres undefined)	-4.8	14.2%	16.3	3.0%	-3.6%
NC(=O)c1nnsc1Sc1c(C(N)=O)nnn1-c1cccc(N)c1	-2.0	?	22.1	15.5%	.
Cc1[nH]c2ccccc2c1C(=O)COc1ccccc1	14.8*	-5.2%	48.6	260.1%	-7.4%
COc1ccc(C(=O)Nn2c(SCC(=O)NCc3ccccc3)nc3ccccc3c2=O)cc1	50.8*	.	43.8	?	-7.3%
Cc1[nH]ccc(=O)c1OCc1c(Cl)cccc1Cl	-1.5	-1.9%	32.5	2.4%	2.1%
Cc1ccc(S(=O)(=O)CCC(=O)OCC(=O)c2c(C)[nH]c3ccccc23)cc1	1.9	5.1%	-4.9	-4.1%	-14.6%
CCOC(=O)C(Cc1ccccc1)c1ccnc2nc(N)nn12 (centres undefined)	-6.6	-3.5%	1.6	-30.5%[5.75 µM]	1.1%
COc1ccc(NC(=O)CSc2nncn2C)cc1	25.1*	1.1%	15.9	17.7%	1.6%
COP(=O)(OC)C(Nc1ccc(C)cc1)c1ccc([N+](=O)[O-])cc1 (centres undefined)	44.0*	40.6%	24.6*	24.2%	-1.0%
Cc1ccc(OCCCCNC(C)(C)C)c([N+](=O)[O-])c1	0.7	?	-14.8	3.7µM*	2.0%
Cc1[nH]c2ccccc2c1C(=O)CN1CCC2(CC1)OCCO2	9.2	0.928µM*	-1.8	0.0%	-6.1%
Cc1ccc(Cn2ccc(=O)c(OCc3c(Cl)cccc3Cl)c2C)cc1	-0.8	.	-11.7	4.15µM*	-0.6%
COc1ccc(NC(=O)CSC2=NC(=O)CC(C)=N2)cc1	-2.7	19.3%	-9.3	11.7µM*	-6.2%
Cc1ccsc1C=Nc1ccc(O)cc1	14.9*	?	34.0	16.5%	26.8%
CC(=O)N[C@@H](CCCNC(=N)N)C(=O)N[C@H](CC1CCCCC1)C(=O)N[C@@H]1CCC2SC[C@@H](C(=O)N[C@H](CCCNC(=N)N)C(=O)N[C@H](Cc3ccc(Cl)cc3)C(N)=O)N2C1=O (some centres undefined)	-4.6	.	-4.6	.	.
Cc1ccsc1/C=N/N=C/c1sccc1C	48.0*	487.8%	.	8.28µM*	-25.8%
COc1ccc(C(Nc2ccccc2)P(=O)(Oc2ccccc2)Oc2ccccc2)cc1 (centres undefined)	27.7*	?	56.5*	0.0%	9.6%
CCCS(=O)(=O)c1c(S(=O)(=O)CCC)c2c3ccccc3ccn2c1C(=O)OC	-3.3	11.7µM*	-0.5	44.6%	27.4%
CCCC(=O)Nc1ccc(-c2nc3ncccc3o2)cc1	19.9*	-53.3%	175.0	?	-20.5%
SMILES	Cycloheximide cs	Pf growth 48h	Shiga toxin inh	Pf growth 96h	NS1 function inh
O=C(CSc1nc2ccccc2c(=O)n1C1CC1)NCc1ccccc1	-6.8	-9.1%	-34.6	14.7µM*	-55.6%
CCc1ccc(NC(=O)CSc2nnc(CNC(=O)c3ccc(OC)cc3)o2)cc1	16.4	-2.4%	-1.4	?	14.1%
O=C(O)c1ccc(N2CC3CC(C2)c2cccc(=O)n2C3)c(NC(=S)Nc2ccc(Cl)cc2Cl)c1 (centres undefined)	21.7	6.1%	3.7	?	.
Cc1[nH]c2ccccc2c1C(=O)CN1CCCCC1C (centres undefined)	3.8	-5.0%	-14.0	14.7µM*	13.2%
CCOC(CCn1c(SCC(=O)NC2CCCC2)nc2ccccc2c1=O)OCC	-4.4	13.8%	-13.1	-3.4%	-1.4%
CCOC(=O)N/N=C\c1sccc1C	8.2	9.7%	14.8	-1.9%	9.2%
CCCCC(=O)Nc1cccc(-c2nc3ncccc3o2)c1	7.3	?	33.0	11.7µM*	-23.2%
CCC(C)n1c(SCC(=O)NC2CCCC2)nc2ccccc2c1=O (centres undefined)	.	11.7µM*	.	?	.
COc1ccc(C(=O)Nn2c(SCC(=O)NCC3CCCO3)nc3ccccc3c2=O)cc1 (centres undefined)	-2.4	-0.3%	-9.9	.	-4.8%
OC(Cc1ccccc1)(c1ccccc1)C1CN2CCC1CC2 (centres undefined)	-4.3	.	-11.3	?	-3.8%
CCOc1ccc(NC(c2ccccc2)P(=O)(OC)OC)cc1 (centres undefined)	11.9	52.1%	25.7*	?	19.8%
CCOP(=O)(OCC)C(Nc1cccc([N+](=O)[O-])c1)c1ccc(OC)cc1 (centres undefined)	0.9	?	6.4	?	-6.6%
CCCn1c(=O)c(C(=O)NCCc2ccccc2)c(O)c2ccccc21	10.9	215.0%	49.5	14.7µM*	-11.6%
O=C(COC(=O)CCSc1ccccc1Cl)NCc1ccco1	6.3	3.2%[5.75 µM]	-2.4	89.9%	-46.3%
CC(=O)O[C@H]1CC[C@]2(C)C(=CC[C@H]3[C@H]4C[C@H]5O[C@]6(CC[C@H](C)CN6)[C@H](C)[C@@H]5[C@]4(C)CC[C@@H]32)C1	.	.	.	.	-7.8%
CCCCCC(=O)Nc1cccc(-c2nc3ncccc3o2)c1	17.8	?	2.1	.	-10.7%
COc1ccc(C(=O)Nn2c(SCC(=O)NC3CCCC3)nc3ccccc3c2=O)cc1	68.9*	306.5%	46.5	i	17.6%
O=C(Nc1ncc(Cc2ccc(SC(F)F)cc2)s1)c1ccc(OC(F)F)cc1	-0.7	6.2%	12.0	30.5%	17.3%
Cc1[nH]c2ccccc2c1C(=O)CN1CCC(C)CC1	-3.6	-0.8%	-10.4	-34.6%	2.6%
OC(c1ccccc1)(c1ccccc1)C1CN2CCC1CC2 (centres undefined)	-3.9	?	5.4	12µM*!	3.9%
Cn1cnnc1SCC(=O)Nc1ccccc1	2.1	-23.4%	0.9	0.3%	-6.7%
Cn1cnnc1SCC(=O)Nc1ccc(OCc2ccccc2)cc1	47.6*	72.5%	89.9*	113.0%	.
O=c1[nH]ncc(N2CCCCCC2)c1Cl	16.0	-2.1%	-0.1	3.2%	3.3%
Cc1ccc(S(=O)(=O)N2CCN(C(=O)COC(=O)COc3cccc4c3OC(C)(C)C4)CC2)cc1	.	1.1%	.	2.1%	.
OC(c1ccccc1)(c1ccc(Cl)cc1)C1CN2CCC1CC2 (centres undefined)	-0.9	?	-5.3	8.28µM*	2.9%
CCCCCn1c(=O)c(C(=O)NCCc2ccccc2)c(O)c2ccccc21	-1.3	14.7µM*	.	5.86µM*	23.6%
